# Reference: PubChem BioAssay
# Values joined by “and” are separate entries in the source; they are usually repeats but may differ in a detail not shown here. Identical values can stand only once. Records with an inconclusive call do not appear. Active and inactive are the calls of the source.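 Rule for the calls, unless noted: active = z-score of at least 1.8 in each of two replicates, scored against plate mean and spread of sample wells; inactive = the rest.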
# Legend:
# [1] = P. berghei load reduction in hepatocytes – cell-based, HepG2, luciferase luminescence, HepG2 viability, primary screen (AID 624349; in the data active = parasite load remaining mostly below about 12%, no sharp cut-off; inactive = mostly above about 10%;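 note: 100% = mean of DMSO negative control wells on the same plate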); details: P. berghei liver stage in HepG2, luciferase luminescence, concentration not given here; parasite load remaining: stronger effect = lower value; viability: measured here: HepG2 viability without parasites
# [2] = Wnt pathway potentiators raising nuclear beta-catenin – imaging, WNT3A-conditioned medium, mouse C2C12, NPC library, primary screen (AID 1117326; in the data active = nuclear beta-catenin stimulation mostly above about 4.2%, no sharp cut-off; inactive = mostly below about 10%; note: reference of the scale not given here); details: stronger effect = higher value
# [3] = stimulators of insulin release from INS-1E, primary screen, cell-based, 5 mM glucose, NPC library (AID 1117329;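 active = compound raises insulin release from rat beta cells at 5 mM glucose, no numeric limit stated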; note: reference of the scale not given here); details: rat INS-1E insulin secretion, at 10 µM, stronger effect = higher value
# [4] = growth inhibition of GSK3B-pretreated HCT116 cells – cell-based, CellTiter-Glo, 0.2 to 20 µM (AID 1117336;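 active = compounds lowering colon cancer cell viability after pretreatment blocking the GSK3B kinase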); details: HCT116 viability after GSK3B inhibitor, at 20 µM, stronger effect = higher value
# [5] = inhibition of endothelial tube formation, primary screen, imaging, VEGF stimulated, CD31 staining, tube area, NPC library (AID 1117340;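 active = compound that reduces growth-factor-driven endothelial tube area in a mixed cell culture, no cutoff stated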); details: VEGF-stimulated ADSC/ECFC co-culture, at 10 µM, stronger effect = higher value
# [6] = GLP1 release stimulators, primary, NCI-H716, NPC library (AID 1117341;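 active = compound raises GLP1 secretion from the human gut endocrine cells, with no numeric limit stated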; note: reference of the scale not given here); details: NCI-H716 cells, at 10 µM, stronger effect = higher value
# [7] = HCT116 colon cancer cell growth inhibition, primary screen, CellTiter-Glo luminescence, NPC library (AID 1117342;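 active = compounds that lower survival of HCT116 colon cancer cells in the luminescence readout, no numeric limit stated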); details: at 20 µM (top of the series)
# [8] = reduced SW480 viability measured with CellTiter-Glo, NPC library, primary (AID 1117343;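 active = compounds that lower viability of the colon cancer cells in the luminescence readout, with no numeric limit stated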); details: CellTiter-Glo luminescence; at 20 µM (top of the series) unless noted
# [9] = NPC library primary testing for decreased DLD-1 cell viability via CellTiter-Glo (AID 1117346;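 active = compounds that lower survival of DLD-1 colon cancer cells in the luminescence readout, no cutoff given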); details: DLD-1 viability, CellTiter-Glo luminescence; at 20 µM (top of the series)
# [10] = tested on: Aerobactin synthetase IucA (Klebsiella pneumoniae); assay: inhibition of K. pneumoniae IucA enzyme – biochemical, Tocris library, absorbance (AID 1345561; call rule not given here;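 note: 100% = enzyme without compound and 0% = no enzyme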); details: purified IucA enzyme assay, absorbance (OD) read-out; stronger effect = lower value;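 tested at 8 µM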
# [11] = viability loss in pontine glioma line – cell-based, SU-DIPG-XVII, MIPE5.0, CellTiter-Glo, qHTS, dose response (AID 1347060; cut-off not given, nearly all actives have AC50 up to about 26 µM;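 note: cells exposed to compound for 48 hours before viability readout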); details: CellTiter-Glo ATP luminescence
# [12] = viability loss in pontine glioma line – cell-based, SU-DIPG-XIII, MIPE4.0, CellTiter-Glo, qHTS, dose response (AID 1347061; cut-off not given, nearly all actives have AC50 up to about 37 µM;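 note: cells exposed to compound for 48 hours before readout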); details: CellTiter-Glo ATP luminescence
# [13] = viability loss in pontine glioma line – cell-based, JHH-DIPG-1, MIPE4.0, CellTiter-Glo, qHTS, dose response (AID 1347062; cut-off not given, nearly all actives have AC50 up to about 27 µM;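 for AC50: cells exposed to compound for two days before readout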); details: JHH-DIPG-1 viability, CellTiter-Glo ATP luminescence
# [14] = growth inhibition of DIPG cells – cell-based, MIPE5.0 library, qHTS (AID 1347068; cut-off not given, nearly all actives have IC50 up to about 30 µM); details: SU-DIPG-XXV viability
# [15] = MELAS cybrid and Rieske KO viability enhancers – cell-based, MELAS cybrids, Rieske KO mouse fibroblasts, CellTiter-Glo, primary screen (AID 1508586;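 active = mean z-score across replicates of 1.96 or higher in either the MELAS or the Rieske mutant cell line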;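 note: z relative to plate mean and SD of compound and empty wells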); details: low glucose
# [16] = galactose survival enhancers in mitochondrial complex I cybrids – cell-based, galactose medium, ATP luminescence, primary screen (AID 1645843); details: complex I mutant cybrid cells, 72 h, stronger effect = higher value;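 note: positive z means more ATP and so rescue of galactose-driven cybrid death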
# [17] = viability loss with induced miR-34 in A549 – imaging, A549 dox-inducible miR-34, nuclei and caspase counts, primary screen (AID 1347080;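 active = compounds whose cell count with miR-34 switched on is under 0.7 times the count with it off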); details: A549 miR-34 inducible, Hoechst nuclei count, 48 h
# [18] = biological target: NAD(+) hydrolase SARM1 (Homo sapiens) (UniProt Q6SZW1); assay: blocking NAD cleavage by SARM1 SAM-TIR – cell lysate, NAD-Glo luminescence (AID 1508614;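 active = compound whose remaining NAD level is above about 45 nM, limit read from the data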;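 note: higher remaining NAD means stronger inhibition of SARM1 NADase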); details: SAM-TIR HEK293T lysate NADase, at 1 µM, stronger effect = higher value
# Chain of NAD(+) hydrolase SARM1 (Homo sapiens) (Q6SZW1 whole entry, looked up): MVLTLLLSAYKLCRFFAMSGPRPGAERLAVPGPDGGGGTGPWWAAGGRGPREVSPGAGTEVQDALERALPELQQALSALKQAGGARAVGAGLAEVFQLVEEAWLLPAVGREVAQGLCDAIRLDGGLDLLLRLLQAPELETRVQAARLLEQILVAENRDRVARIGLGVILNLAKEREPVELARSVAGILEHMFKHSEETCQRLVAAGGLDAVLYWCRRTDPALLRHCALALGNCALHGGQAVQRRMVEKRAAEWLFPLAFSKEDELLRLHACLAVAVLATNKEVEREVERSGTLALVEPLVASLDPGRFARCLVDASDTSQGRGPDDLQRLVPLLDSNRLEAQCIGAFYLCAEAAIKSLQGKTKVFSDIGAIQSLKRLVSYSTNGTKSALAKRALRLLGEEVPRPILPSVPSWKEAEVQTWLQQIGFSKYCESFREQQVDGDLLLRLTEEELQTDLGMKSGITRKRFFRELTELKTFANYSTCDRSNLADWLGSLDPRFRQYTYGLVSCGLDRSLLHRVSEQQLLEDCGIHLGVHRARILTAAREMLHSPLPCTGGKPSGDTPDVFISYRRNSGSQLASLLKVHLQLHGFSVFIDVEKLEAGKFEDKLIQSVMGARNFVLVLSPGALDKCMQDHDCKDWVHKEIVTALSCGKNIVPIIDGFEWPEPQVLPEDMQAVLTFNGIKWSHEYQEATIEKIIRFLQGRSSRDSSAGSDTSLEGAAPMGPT
# [19] = MELAS cybrid survival, CellTiter-Glo 48 h, stronger effect = higher value
# [20] = Rieske KO mouse fibroblast survival, CellTiter-Glo 72 h
# [21] = stronger effect = lower value, cell number ratio, induced over uninduced
# [22] = measured here: relative caspase fold change +Dox/-Dox
# [23] = measured here: total cells with miR-34 induction, stronger effect = lower value
# [24] = measured here: total cells without miR-34 induction
structure (smiles),measurement,setting,value
CC1=C(/C=C/C(C)=C/C=C/C(C)=C/C(=O)Nc2ccc(O)cc2)C(C)(C)CCC1,parasite load remaining,[1],39.4% (inactive)
same,viability,[1],108%
same,nuclear beta-catenin stimulation,[2]; at 10 µM,21.3% (inactive)
same,nuclear beta-catenin stimulation,"[2]; stimulation, at 2 µM",39.9%
same,insulin secretion stimulation,[3],2.3% (inactive)
same,viability decrease,[4],98.8% (active)
same,tube area decrease,[5],110% (active)
same,GLP1 secretion stimulation,[6],2.4% (inactive)
same,inhibition of viability,[7],90.4% (active)
same,viability decrease (inhibition),[8],118% (active)
same,viability decrease (inhibition),[9],94.3% (active)
same,remaining activity,[10],97.3% (inactive)
same,AC50,[11],20.9 µM (active)
same,AC50,[12],34 µM (active)
same,AC50,[13],2.7 µM (active)
same,outcome,[14],inactive
same,z-score,[15]; [19],0.416 (inactive)
same,z-score,[15]; [20],0.408
same,z-score,[16],-0.95 (inactive) and -0.72 (inactive) and -2.12 (inactive)
CC[N+](CC)(CC)CCOc1ccc(/C=C/c2ccccc2)cc1,nuclear beta-catenin stimulation,[2]; at 10 µM,0.4% (inactive)
same,nuclear beta-catenin stimulation,"[2]; stimulation, at 2 µM",-0.8%
same,insulin secretion stimulation,[3],1.3% (inactive)
same,viability decrease,[4],-35.4% (inactive)
same,tube area decrease,[5],82.5% (active)
same,GLP1 secretion stimulation,[6],-1.8% (inactive)
same,inhibition of viability,[7],46.8% (inactive)
same,viability decrease (inhibition),[8],-6% (inactive)
same,viability decrease (inhibition),[9],56.2% (active)
same,remaining activity,[10],112% (inactive)
same,fold change,[17]; [21],1.12 (inactive) and 0.929 (inactive)
same,fold change,[17]; [22],0.542 and 0.715
same,cell count,[17]; [23],2640 and 2410
same,cell count,[17]; [24],2350 and 2590
same,z-score,[16],-1.29 (inactive) and -0.77 (inactive)
CC#C[C@]1(O)CC[C@H]2[C@@H]3CCC4=CC(=O)CCC4=C3[C@@H](c3ccc(N(C)C)cc3)C[C@@]21C,nuclear beta-catenin stimulation,[2]; at 10 µM,9.1% (inactive)
same,nuclear beta-catenin stimulation,"[2]; stimulation, at 2 µM",4%
same,insulin secretion stimulation,[3],1% (inactive)
same,viability decrease,[4],94.5% (active)
same,tube area decrease,[5],16.1% (inactive)
same,GLP1 secretion stimulation,[6],-3.8% (inactive)
same,inhibition of viability,[7],84.3% (active)
same,viability decrease (inhibition),[8],102% (active)
same,viability decrease (inhibition),[9],98.6% (active)
same,remaining activity,[10],115% (inactive)
same,AC50,[13],0.235 µM (active)
same,outcome,[14],inactive
same,z-score,[15]; [19],1.08 (inactive) and 0.356 (inactive)
same,z-score,[15]; [20],0.475 and 1.05
same,remaining NAD,[18],10 nM (inactive)
same,z-score,[16],0.48 (inactive) and -0.34 (inactive) and 0.325 (inactive)
CC1(CN2CCC(n3c(=O)[nH]c4ccccc43)CC2)OCc2ccccc2-n2cccc21 (stereo unspecified),nuclear beta-catenin stimulation,[2]; at 10 µM,2.3% (inactive)
same,nuclear beta-catenin stimulation,"[2]; stimulation, at 2 µM",2%
same,insulin secretion stimulation,[3],-3.4% (inactive)
same,viability decrease,[4],78.6% (active)
same,tube area decrease,[5],7.2% (inactive)
same,GLP1 secretion stimulation,[6],3.3% (inactive)
same,inhibition of viability,[7],113% (active)
same,viability decrease (inhibition),[8],146% (active)
same,viability decrease (inhibition),[9],101% (active)
same,remaining activity,[10],97.5% (inactive)
same,outcome,[13],inactive
same,outcome,[14],inactive
same,fold change,[17]; [21],0.899 (inactive)
same,fold change,[17]; [22],1.14
same,cell count,[17]; [23],6010
same,cell count,[17]; [24],6680
same,z-score,[16],-0.665 (inactive)
CCn1ccnc1CC1COc2ccccc2O1 (stereo unspecified),nuclear beta-catenin stimulation,[2]; at 10 µM,1.8% (inactive)
same,nuclear beta-catenin stimulation,"[2]; stimulation, at 2 µM",0.3%
same,insulin secretion stimulation,[3],-3.2% (inactive)
same,viability decrease,[4],-16.7% (inactive)
same,tube area decrease,[5],-3.6% (inactive)
same,GLP1 secretion stimulation,[6],0% (inactive)
same,inhibition of viability,[7],1.63% (inactive)
same,viability decrease (inhibition),[8],7.7% (inactive)
same,viability decrease (inhibition),[9],-5.9% (inactive)
same,remaining activity,[10],82.4% (inactive)
same,fold change,[17]; [21],1.08 (inactive) and 0.969 (inactive)
same,fold change,[17]; [22],1.15 and 0.987
same,cell count,[17]; [23],10600 and 8940
same,cell count,[17]; [24],9870 and 9220
same,z-score,[16],0.675 (inactive) and 1.33 (inactive)
Cc1ccc(=O)n(-c2ccccc2)c1,nuclear beta-catenin stimulation,[2]; at 10 µM,2.8% (inactive)
same,nuclear beta-catenin stimulation,"[2]; stimulation, at 2 µM",0.6%
same,insulin secretion stimulation,[3],-1.2% (inactive)
same,viability decrease,[4],-0.3% (inactive)
same,tube area decrease,[5],13.3% (inactive)
same,GLP1 secretion stimulation,[6],-2% (inactive)
same,inhibition of viability,[7],-4.6% (inactive)
same,viability decrease (inhibition),[8],39.2% (inactive)
same,viability decrease (inhibition),[9],12.8% (inactive)
same,remaining activity,[10],120% (inactive)
same,fold change,[17]; [21],1.05 (inactive) and 0.91 (inactive) and 0.937 (inactive)
same,fold change,[17]; [22],1.33 and 1.82 and 0.797
same,cell count,[17]; [23],11000 and 8480 and 9430
same,cell count,[17]; [24],10500 and 9310 and 10100
same,z-score,[15]; [19],-0.113 (inactive)
same,z-score,[15]; [20],-0.414
same,z-score,[16],0.38 (inactive) and -0.08 (inactive)
O=C1c2ccccc2S(=O)(=O)N1CCCCN1CCN(c2ncccn2)CC1,nuclear beta-catenin stimulation,[2]; at 10 µM,-1.2% (inactive)
same,nuclear beta-catenin stimulation,"[2]; stimulation, at 2 µM",1.3%
same,insulin secretion stimulation,[3],3.3% (inactive)
same,viability decrease,[4],-7% (inactive)
same,tube area decrease,[5],4.9% (inactive)
same,GLP1 secretion stimulation,[6],-1.9% (inactive)
same,inhibition of viability,[7],7.2% (inactive)
same,viability decrease (inhibition),[8],-2.4% (active)
same,viability decrease (inhibition),[9],-2.8% (inactive)
same,remaining activity,[10],111% (inactive)
same,fold change,[17]; [21],0.855 (inactive)
same,fold change,[17]; [22],1.78
same,cell count,[17]; [23],8330
same,cell count,[17]; [24],9750
same,z-score,[15]; [19],-0.295 (inactive)
same,z-score,[15]; [20],-0.0604
same,z-score,[16],0.135 (inactive)
NCCNC(=O)c1ccc(Cl)cn1,nuclear beta-catenin stimulation,[2]; at 10 µM,1.5% (inactive)
same,nuclear beta-catenin stimulation,"[2]; stimulation, at 2 µM",0.2%
same,insulin secretion stimulation,[3],-1.7% (inactive)
same,viability decrease,[4],-5.05% (inactive)
same,tube area decrease,[5],-14.8% (inactive)
same,GLP1 secretion stimulation,[6],-1.7% (inactive)
same,inhibition of viability,[7],-6.5% (inactive)
same,viability decrease (inhibition),[8],16.3% (inactive)
same,viability decrease (inhibition),[9],-10.3% (inactive)
same,remaining activity,[10],98% (inactive)
same,fold change,[17]; [21],0.873 (inactive)
same,fold change,[17]; [22],1.55
same,cell count,[17]; [23],8230
same,cell count,[17]; [24],9430
same,z-score,[16],0.045 (inactive)
NC(=O)n1c(O)c(C(=O)c2cccs2)c2cc(Cl)ccc21,nuclear beta-catenin stimulation,[2]; at 10 µM,-0.2% (inactive)
same,nuclear beta-catenin stimulation,"[2]; stimulation, at 2 µM",-0.7%
same,insulin secretion stimulation,[3],0.2% (inactive)
same,viability decrease,[4],106% (active)
same,tube area decrease,[5],58.6% (active)
same,GLP1 secretion stimulation,[6],-0.5% (inactive)
same,inhibition of viability,[7],102% (active)
same,viability decrease (inhibition),[8],128% (active)
same,viability decrease (inhibition),[9],97.5% (active)
same,remaining activity,[10],121% (inactive)
same,fold change,[17]; [21],0.969 (inactive)
same,fold change,[17]; [22],1.95
same,cell count,[17]; [23],7020
same,cell count,[17]; [24],7250
same,z-score,[16],-0.475 (inactive)
